# Results filed as inconclusive are left out. Entries that show only a call come without a potency. Active and inactive are the calls of the source. Unless noted, calls come from the whole dose curve; as a rule, active = well fitted curve in the direction sought with a large enough effect; inconclusive = small, poorly fitted or top-dose-only effect, or another doubt; inactive = no such curve, though single readings can be large; an effect the other way counts as inactive or inconclusive.
# Legend:
# [1] = target: Voltage-gated inwardly rectifying potassium channel KCNH2 (Homo sapiens) (UniProt Q12809); experiment: qHTS Assay for Small Molecule Inhibitors of the Human hERG Channel Activity (AID 588834); conditions: U2OS BacMam hERG, FluxOR thallium flux fluorescence; series mostly up to 46.1 µM;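 note: lower thallium flux fluorescence means stronger hERG block; nearly all actives have a fitted effect of over 50% in size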; note: potency is the fitted concentration of half-maximal effect
# How it was run: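 Step 1: BacMam hERG transduction of U2OS, 4 hrs RT. Step 2: overnight 37 °C, plate 2000 cells/well, 4 hr. Step 3: FluxOR load, compound 10 min, stimulate, read fluorescence.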
# [2] = target: Luciferin 4-monooxygenase (Photinus pyralis) (UniProt P08659); experiment: Biochemical firefly luciferase enzyme assay for NPC (AID 624030);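 note: purified P. pyralis luciferase at 10 nM with luciferin and ATP substrate; nearly all actives have a fitted effect of over 70% in size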; conditions: purified P. pyralis luciferase, luminescence, 5 min; series mostly up to 58.6 µM
# How it was run: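 Counter-screen for direct inhibition of the luciferase enzyme by approved-drug library compounds, run at 10 nM enzyme in 50 mM Tris acetate (final). Luminescence was read within 5 min of enzyme-buffer addition and normalized to PTC124 versus DMSO (0%).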
# [3] = qHTS Assay for Identification of Small Molecule Antagonists for NFkB Signaling Pathway. (AID 624479; calls by dose curve;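 note: pathway stimulated with TNF alpha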; note: potency is the fitted concentration of half-maximal effect); conditions: NFkB pathway reporter cell assay, antagonist mode; series mostly up to 38.3 µM
# [4] = Cell Proliferation Assay against the TMD8 Cell Line (AID 651645); conditions: TMD8 DLBCL cell line proliferation/viability; at 46.1 µM (top of the series) unless noted;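 note: cells exposed to compound for 48 h before reading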
# How it was run: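 500 TMD8 cells/well, RPMI + Glutamax, no phenol red, 5% FBS; cpd added immediately; 48 h, 37C, 5% CO2; CellTiter-Glo, luminescence. Controls: DMSO = 100%, bortezomib 9.2 uM final = 0%.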
# [5] = Cell Proliferation Assay against the HBL1 Cell Line (AID 651646); conditions: HBL1 DLBCL cells; at 46.1 µM (top of the series) unless noted;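 note: cells exposed to compound for 48 h before reading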
# How it was run: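 After a 48 h incubation of 500 HBL1 cells/well in phenol red-free RPMI plus 5% FBS, relative luciferase units from CellTiter-Glo gave percent activity against DMSO and 9.2 uM bortezomib (final) controls.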
# [6] = S16 Schwann cell viability assay (CellTiter-Glo assay) (AID 624031); conditions: S16 rat Schwann cells viability, 24 h; series mostly up to 57.5 µM;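 note: cellular ATP luminescence as a viability measure; nearly all actives have a fitted effect of over 70% in size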
# How it was run: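 Native S16 rat Schwann cells, 500-750 cells/well in DMEM with 10% FBS, dosed with compound after overnight culture and incubated 24h at 37 degree Celsius/5% CO2. Viability by CellTiter-Glo luminescence; % activity normalized to no-cell wells and DMSO-treated cells.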
# [7] = S16 Schwann cell PMP22 intronic element firefly luciferase assay (AID 624032); conditions: S16 rat Schwann cells, PMP22 element FLuc, 24 h; series mostly up to 57.5 µM; note: nearly all actives have a fitted effect of over 30% in size
# How it was run: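 Rat S16 Schwann cells stably carrying a PMP22 intronic element-driven Fluc reporter were seeded overnight, then exposed to compounds for 24 h at 37 °C. Luminescence was normalized to PTC124 (positive control) and DMSO (0% activity).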
# [8] = S16 Schwann cell PMP22 intronic element beta-lactamase assay (AID 624044; calls by dose curve; note: nearly all actives have a fitted effect of over 15% in size; note: potency is the fitted concentration of half-maximal effect); conditions: S16 rat Schwann cells, PMP22 element beta-lactamase FRET, 24 h; series mostly up to 38.3 µM
# How it was run: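 Beta-lactamase reporter under a PMP22 intronic regulatory element in stable S16 rat Schwann cells; 24 h compound exposure. 460 nm blue signal normalized between DMSO (0%) and potassium clavulanate, with 535 nm FRET tracking viability; curves classed by r2 and response.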
# [9] = target: Glutaminase kidney isoform, mitochondrial (Homo sapiens) (UniProt O94925); experiment: qHTS for Inhibitors of Glutaminase (GLS): LOPAC Validation (AID 624146); conditions: glutaminase enzyme activity inhibition; series mostly up to 46.1 µM; note: nearly all actives have a fitted effect of over 60% in size; note: potency is the fitted concentration of half-maximal effect
# How it was run: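 Two-point fluorescence kinetic (t0, 30 min RT) for hKGA; glutamate detected via glutamate oxidase–HRP–Amplex Red. Substrate: 1 mM L-glutamine solution; buffer 45 mM KH2PO4, pH 8.2.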
# [10] = target: Glucagon-like peptide 1 receptor (Homo sapiens) (UniProt P43220); experiment: qHTS of GLP-1 Receptor Agonists: LOPAC Validation (AID 624148); conditions: GLP-1R agonist cell assay; series mostly up to 46.1 µM;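 note: higher luminescence signal means agonism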
# How it was run: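 HEK293 cells stably co-expressing a cAMP-responsive luciferase reporter and a hypersensitive GLP-1R were plated 12 h at 37 °C and exposed to compounds for 4-6 hr at 37 °C, 5% CO2. Luminescence was read 12 min after adding detection reagent.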
# [11] = qHTS of Nrf2 Activators: LOPAC Validation (AID 624149); conditions: Nrf2/ARE reporter cell assay; series mostly up to 46.1 µM
# How it was run: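 AREc32_Fluc cells, 1000/well, OPTI-MEM + 5% FBS, o/n 37 deg C 5% CO2; compound pin-transfer, 24 hr 37 deg C; Steady-Glo 30 min RT, luminescence read.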
# [12] = HTS Assay for Allosteric Antagonists of the Human D2 Dopamine Receptor: Hit Validation in HTRF (AID 624455); conditions: Cells stably expressing D1 dopamine receptor, inhibition mode; series mostly up to 46.1 µM
# How it was run: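 HTRF read-out; cells stably expressing D1 receptor; hits scored for inhibition of D1-mediated response. Primary screen: calcium flux, force-coupled inducible Hek293 Trex D2 line, antagonism vs EC80 dopamine.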
# [13] = Cytotoxicity counterscreen for NFkB agonists and antagonists (AID 624476); conditions: NFkB reporter cell line viability counterscreen; series mostly up to 46.1 µM;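 note: cells exposed to compound for 48 hours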
# Voltage-gated inwardly rectifying potassium channel KCNH2 (Homo sapiens), sequence (Q12809 whole entry, looked up): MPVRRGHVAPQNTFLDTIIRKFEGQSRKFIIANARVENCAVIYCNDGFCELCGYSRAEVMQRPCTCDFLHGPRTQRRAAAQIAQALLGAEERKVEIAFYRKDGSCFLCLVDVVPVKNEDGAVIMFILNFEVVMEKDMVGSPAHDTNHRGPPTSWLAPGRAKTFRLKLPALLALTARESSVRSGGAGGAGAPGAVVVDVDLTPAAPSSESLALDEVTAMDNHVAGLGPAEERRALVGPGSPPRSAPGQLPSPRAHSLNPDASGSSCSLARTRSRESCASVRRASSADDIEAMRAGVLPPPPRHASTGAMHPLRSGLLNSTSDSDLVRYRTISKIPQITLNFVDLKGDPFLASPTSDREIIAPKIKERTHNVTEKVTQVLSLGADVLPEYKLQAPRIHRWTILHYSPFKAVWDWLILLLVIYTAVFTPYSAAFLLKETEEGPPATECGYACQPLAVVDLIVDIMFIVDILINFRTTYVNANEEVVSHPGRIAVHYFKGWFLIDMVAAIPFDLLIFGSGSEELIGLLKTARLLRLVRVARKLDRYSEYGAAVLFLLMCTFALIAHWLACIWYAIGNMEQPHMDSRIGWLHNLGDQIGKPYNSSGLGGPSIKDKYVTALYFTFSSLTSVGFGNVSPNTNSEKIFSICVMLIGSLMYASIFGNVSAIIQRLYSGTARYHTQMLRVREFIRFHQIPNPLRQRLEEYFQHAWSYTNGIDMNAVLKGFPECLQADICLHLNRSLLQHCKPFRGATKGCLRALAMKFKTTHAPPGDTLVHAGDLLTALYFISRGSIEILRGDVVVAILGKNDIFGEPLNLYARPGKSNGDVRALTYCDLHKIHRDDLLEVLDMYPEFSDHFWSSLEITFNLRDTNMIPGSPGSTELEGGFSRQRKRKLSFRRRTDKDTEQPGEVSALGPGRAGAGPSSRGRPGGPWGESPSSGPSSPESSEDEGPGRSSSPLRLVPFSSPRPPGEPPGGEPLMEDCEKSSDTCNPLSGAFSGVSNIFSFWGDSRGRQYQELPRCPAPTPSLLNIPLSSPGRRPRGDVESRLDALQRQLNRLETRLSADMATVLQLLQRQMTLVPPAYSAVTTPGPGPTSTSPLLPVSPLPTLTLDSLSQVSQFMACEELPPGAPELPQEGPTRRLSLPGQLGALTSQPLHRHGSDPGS
# Glucagon-like peptide 1 receptor (Homo sapiens), sequence (P43220 whole entry, looked up): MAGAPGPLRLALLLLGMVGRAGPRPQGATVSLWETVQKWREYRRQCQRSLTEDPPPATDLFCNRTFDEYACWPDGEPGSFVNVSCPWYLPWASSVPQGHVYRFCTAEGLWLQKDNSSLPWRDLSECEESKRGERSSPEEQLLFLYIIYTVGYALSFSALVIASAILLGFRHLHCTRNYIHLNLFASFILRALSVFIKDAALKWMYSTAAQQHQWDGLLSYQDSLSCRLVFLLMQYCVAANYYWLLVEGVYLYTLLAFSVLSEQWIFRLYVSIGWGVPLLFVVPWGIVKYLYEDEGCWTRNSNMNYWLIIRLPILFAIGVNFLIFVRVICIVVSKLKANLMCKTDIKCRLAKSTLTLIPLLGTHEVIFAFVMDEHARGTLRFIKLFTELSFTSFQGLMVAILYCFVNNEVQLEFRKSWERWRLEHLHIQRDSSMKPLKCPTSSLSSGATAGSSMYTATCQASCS
# Luciferin 4-monooxygenase (Photinus pyralis), sequence (P08659 whole entry, looked up): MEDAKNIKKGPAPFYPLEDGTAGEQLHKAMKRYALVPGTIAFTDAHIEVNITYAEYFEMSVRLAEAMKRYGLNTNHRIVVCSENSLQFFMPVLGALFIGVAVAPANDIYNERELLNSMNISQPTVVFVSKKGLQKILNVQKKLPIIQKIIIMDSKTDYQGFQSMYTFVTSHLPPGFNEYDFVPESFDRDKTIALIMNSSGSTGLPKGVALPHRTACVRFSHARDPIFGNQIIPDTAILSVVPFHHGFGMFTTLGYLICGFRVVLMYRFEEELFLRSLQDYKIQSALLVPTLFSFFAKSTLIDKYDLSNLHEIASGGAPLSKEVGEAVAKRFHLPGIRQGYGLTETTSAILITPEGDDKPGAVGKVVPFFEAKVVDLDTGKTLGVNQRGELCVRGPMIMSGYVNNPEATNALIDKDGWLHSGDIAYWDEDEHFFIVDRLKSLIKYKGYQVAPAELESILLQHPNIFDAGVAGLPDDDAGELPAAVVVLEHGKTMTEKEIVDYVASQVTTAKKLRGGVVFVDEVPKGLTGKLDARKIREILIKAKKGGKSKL
# Glutaminase kidney isoform, mitochondrial (Homo sapiens), sequence (O94925 whole entry, looked up, canonical isoform): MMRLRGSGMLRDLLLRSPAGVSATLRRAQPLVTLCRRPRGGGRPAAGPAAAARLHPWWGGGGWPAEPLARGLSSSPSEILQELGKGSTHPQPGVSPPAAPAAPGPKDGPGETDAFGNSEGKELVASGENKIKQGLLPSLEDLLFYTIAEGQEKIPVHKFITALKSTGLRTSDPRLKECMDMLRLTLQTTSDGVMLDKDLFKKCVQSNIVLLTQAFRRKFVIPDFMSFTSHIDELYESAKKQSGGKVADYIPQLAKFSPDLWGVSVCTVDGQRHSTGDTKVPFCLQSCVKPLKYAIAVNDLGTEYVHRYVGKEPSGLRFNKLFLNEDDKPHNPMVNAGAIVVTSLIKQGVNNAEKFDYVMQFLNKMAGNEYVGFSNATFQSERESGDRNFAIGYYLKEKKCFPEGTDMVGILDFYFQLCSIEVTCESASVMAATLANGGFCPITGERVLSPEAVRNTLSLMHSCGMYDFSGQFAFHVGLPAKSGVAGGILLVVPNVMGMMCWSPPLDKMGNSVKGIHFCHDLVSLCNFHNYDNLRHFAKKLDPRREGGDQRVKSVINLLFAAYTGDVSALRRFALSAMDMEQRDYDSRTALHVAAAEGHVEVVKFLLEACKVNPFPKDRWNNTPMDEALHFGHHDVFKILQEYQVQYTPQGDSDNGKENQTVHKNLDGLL
compound,measurement,setting,value
Cc1nc(Nc2ncc(C(=O)Nc3c(C)cccc3Cl)s2)cc(N2CCN(CCO)CC2)n1,Potency,[1],inactive
same,Potency,[2],inactive
same,Potency,[3],16.8 µM (active)
same,viability (% of control),[4],8.11%
same,"viability, percent of control",[5],27.1%
Cc1cc(=O)oc2cc(O)ccc12,Potency,[1],inactive
same,Potency,[2],inactive
same,Potency,[6],inactive
same,Potency,[7],inactive
CCOC(=O)c1c(C)n(C)c2ccc(O)cc12,Potency,[1],inactive
same,Potency,[2],inactive
same,Potency,[6],inactive
same,Potency,[7],inactive
same,Potency,[8],inactive
Cc1cc2cc3c(C)cc(=O)oc3c(C)c2o1,Potency,[1],inactive
same,Potency,[2],inactive
same,Potency,[6],inactive
same,Potency,[7],inactive
same,Potency,[8],inactive
CCOc1cc(CC(=O)N[C@@H](CC(C)C)c2ccccc2N2CCCCC2)ccc1C(=O)O,Potency,[1],inactive
same,Potency,[2],inactive
same,Potency,[6],inactive
same,Potency,[7],inactive
same,Potency,[8],inactive
O=C(O)CCNC(=O)c1ccc(N=Nc2ccc(O)c(C(=O)O)c2)cc1,Potency,[1],inactive
same,Potency,[6],inactive
same,Potency,[7],inactive
COc1ccc(C2(C#N)CCC(C(=O)O)CC2)cc1OC1CCCC1 (stereo not given),Potency,[1],inactive
same,Potency,[2],inactive
same,Potency,[6],inactive
same,Potency,[7],inactive
COC1=C(OC)C(=O)C(CCCCCCCCCCO)=C(C)C1=O,Potency,[1],inactive
same,Potency,[2],inactive
same,Potency,[8],inactive
CCCOc1ccc2nc(NC(=O)OC)[nH]c2c1,Potency,[1],inactive
same,Potency,[2],inactive
same,Potency,[6],inactive
same,Potency,[7],inactive
OC(CN1CCN(c2cccc(Cl)c2)CC1)C(c1ccccc1)c1ccccc1 (stereo not given),Potency,[1],1.58 µM (active)
same,Potency,[9],inactive
same,outcome,[10],inactive
same,outcome,[11],inactive
same,outcome,[12],inactive
CC(C)(S)[C@@H](N)C(=O)O,Potency,[1],inactive
same,Potency,[6],inactive
same,Potency,[7],inactive
same,Potency,[8],inactive
O=c1c(O)c(-c2cc(O)c(O)c(O)c2)oc2cc(O)cc(O)c12,Potency,[1],inactive
same,outcome,[10],inactive
same,outcome,[11],inactive
same,outcome,[12],inactive
O=C1NC(=O)C(c2ccccc2[N+](=O)[O-])=C1Nc1ccc(O)c(Cl)c1,Potency,[1],inactive
same,Potency,[9],10 µM (active)
same,outcome,[10],inactive
same,outcome,[11],inactive
O=C(OC1C[C@H]2CC[C@@H](C1)[N+]21CCCC1)C(O)(c1ccccc1)c1ccccc1 (stereo not given in full),Potency,[1],inactive
same,Potency,[6],inactive
same,Potency,[7],inactive
same,Potency,[8],inactive
Cc1cc(=O)c2c(O)c3c(O)cc(=O)c4c3c3c(cc(O)c1c23)C(C)(C)C=4O,Potency,[1],3.98 µM (active)
same,Potency,[7],inactive
N=C(N)c1ccc2cc(OC(=O)c3ccc(N=C(N)N)cc3)ccc2c1,Potency,[1],inactive
same,Potency,[6],inactive
same,Potency,[7],inactive
Nc1cccc2c1CN(C1CCC(=O)NC1=O)C2=O (stereo not given),Potency,[1],inactive
same,Potency,[6],inactive
same,Potency,[7],inactive
same,Potency,[13],inactive
same,Potency,[3],inactive
same,viability (% of control),[4],102% [at 92.2 µM]
same,"viability, percent of control",[5],121% [at 92.2 µM]
CC(=O)O[C@H]1C(=O)[C@@]2(C)C([C@H](OC(=O)c3ccccc3)[C@]3(O)C[C@H](OC(=O)[C@H](O)[C@@H](NC(=O)c4ccccc4)c4ccccc4)C(C)=C1C3(C)C)[C@]1(OC(C)=O)CO[C@@H]1C[C@@H]2O (stereo not given in full),Potency,[1],inactive
same,Potency,[9],inactive
same,outcome,[10],inactive
same,outcome,[11],inactive
same,outcome,[12],inactive
CC1=C(C)C(=O)C(C(CCCCCC(=O)O)c2ccccc2)=C(C)C1=O (stereo not given),Potency,[1],inactive
same,Potency,[6],inactive
same,Potency,[7],inactive
same,Potency,[8],inactive
CCN(CCO)CCCC(C)Nc1ccnc2cc(Cl)ccc12 (stereo not given),Potency,[1],inactive
same,Potency,[6],inactive
same,Potency,[7],inactive
same,Potency,[8],inactive
same,Potency,[13],inactive
same,Potency,[3],inactive
same,viability (% of control),[4],114%
same,"viability, percent of control",[5],121%
NCCCCNCCCN,Potency,[1],inactive
same,Potency,[9],inactive
same,outcome,[10],inactive
same,outcome,[11],inactive
same,outcome,[12],inactive
CCCCN(CCCC)CCC(O)c1cc2c(Cl)cc(Cl)cc2c2cc(C(F)(F)F)ccc12 (stereo not given),Potency,[1],0.398 µM (active)
same,Potency,[6],inactive
same,Potency,[8],inactive
O=C(O)c1cccc(-c2noc(-c3ccccc3F)n2)c1,Potency,[1],inactive
same,Potency,[6],inactive
same,Potency,[7],inactive
O=C1c2c(O)cc(O)cc2OC(c2ccc(O)c(O)c2)C1O (stereo not given),Potency,[1],inactive
same,Potency,[9],0.708 µM (active)
same,outcome,[10],inactive
same,outcome,[11],inactive
same,outcome,[12],inactive
O=C(c1ccccc1)c1ccc2n1CCC2C(=O)O (stereo not given),Potency,[1],inactive
same,Potency,[9],inactive
same,outcome,[10],inactive
same,outcome,[11],inactive
same,outcome,[12],inactive
O=Nc1c(-c2c(O)[nH]c3cc(Br)ccc23)[nH]c2ccccc12,Potency,[1],11.2 µM (active)
same,outcome,[10],inactive
same,outcome,[11],inactive
same,outcome,[12],inactive
CCCCc1ccc2nc(NC(=O)OC)[nH]c2c1,Potency,[1],inactive
same,Potency,[6],inactive
same,Potency,[7],inactive
same,Potency,[8],0.239 µM (active)
NC(=NCc1ccccc1)NC(=O)c1nc(Cl)c(N)nc1N,Potency,[1],5.62 µM (active)
same,Potency,[9],inactive
same,outcome,[10],inactive
same,outcome,[11],inactive
same,outcome,[12],inactive
CC(C)c1ccc2oc3nc(N)c(C(=O)O)cc3c(=O)c2c1,Potency,[1],inactive
same,Potency,[6],inactive
same,Potency,[8],inactive
